Measured values as given in a collection of fitness landscapes (doi:10.1016/j.celrep.2020.107928).
The full ranking holds about 81,000 sequences; the median of “one-hybrid fitness for binding NBS DNA” is about -0.1, and the highest 2% start at about 0.36. The list comes from a sample in which the highest values are over-represented; it also holds similar and randomly drawn sequences.

B1: Caulobacter ParB omega fusion; a variant is named by its letters at X, in order, B8GW30 (parent)
chain: MESVVVGEPGMSEGRRGLGRGLSALLGEVDAAPAQAPGEQLGGSREAPIEILQRNPDQPRRTFREEDLEDLSNSIREKGVLQPILVRPSPDTAGEYQIVAGERAWRAAQRAGLKTVPIMVRELDDLAVLEIGIIENVQRADLNVLEEALSYKVLMEKFERTQENIAQTIGKSXSHVANXMRLLXLPDEVQSYLVSGELTAXHARAIAAAADPVALAKQIIEGGLSVRETEALARKAPNLSAGKSKGGRPPRVKDTDTQALESDLSSVLGLDVSIDHRGSTGTLTITYATLEQLDDLCNRLTRGI

Variants of: B1
Test: one-hybrid fitness for binding NBS DNA (the Noc-binding site; scaled: cognate 1, non-cognate 0); higher = stronger binding
Details: with NBS DNA site
Outline: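 Values were rescaled so that cognate is 1 and non-cognate is 0. Each is a fitness, the log change in a variant's read ratio to wild type from Illumina reads of plasmids before and after selection, with three replicate libraries pooled and variants under 10 reads dropped. Selection of the Caulobacter ParB libraries, four specificity codons randomised, used E. coli USO with a HIS3 reporter, site 19 bp from the promoter, on M9-minus-histidine with 0.1 mM IPTG and 5 mM 3-AT for 48 hours at 37°C.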

Point of comparison: RHRR, “one-hybrid fitness for binding NBS DNA” value 0.656. Against it:
- HFFC — lower, ≤ 0.2
- LYPV — lower, ≤ 0.2
- TISM — lower, ≤ 0.2
- AKHW — lower, ≤ 0.2
- ALKD — lower, ≤ 0.2
- SPCC — lower, ≤ 0.2
- WADF — lower, ≤ 0.2
- RNVM — lower, ≤ 0.2
- SLWP — lower, ≤ 0.2
- MHGS — lower, ≤ 0.2
- FLKC — lower, ≤ 0.2
- NLKN — lower, ≤ 0.2
- QCSY — lower, 0.22
- QRHY — lower, 0.553
- QRYY — lower, 0.433
- QPHY — lower, ≤ 0.2
- QPSY — lower, ≤ 0.2
- QCGY — lower, 0.3
- QRSY — lower, 0.477
- QRWY — lower, 0.289
- QRGY — lower, 0.571
- QCHY — lower, 0.258
- QRIY — lower, 0.271
- QPGY — lower, ≤ 0.2
- KKIT — lower, ≤ 0.2
- QYVI — lower, ≤ 0.2
- PAGP — lower, ≤ 0.2
- AGDQ — lower, ≤ 0.2
- RWTS — lower, ≤ 0.2
- MTVE — lower, ≤ 0.2
- MHPL — lower, ≤ 0.2
- NLEL — lower, ≤ 0.2
- YEAS — lower, ≤ 0.2
- QRVY — lower, 0.344
- QRKY — higher, 0.699
- QCQY — lower, 0.265
- QSQY — lower, ≤ 0.2
- QRQY — lower, 0.521
- NRKY — lower, ≤ 0.2
- GKDL — lower, ≤ 0.2
- ARSS — lower, ≤ 0.2
- LLLY — lower, ≤ 0.2
- CRRR — lower, 0.373
- CRDR — lower, ≤ 0.2
- CRVR — lower, ≤ 0.2
- CCKR — lower, ≤ 0.2
- CRKR — lower, 0.417
- CRYR — lower, ≤ 0.2
- SYHR — lower, ≤ 0.2
- CIIR — lower, ≤ 0.2
- QLHC — lower, ≤ 0.2
- DTYG — lower, ≤ 0.2
- LLQA — lower, ≤ 0.2
- YPAF — lower, ≤ 0.2
- QLYS — lower, 0.252
- QLRH — lower, 0.452
- QLRN — lower, 0.319
- QLYH — lower, ≤ 0.2
- QLRS — lower, 0.586
- QLRP — lower, ≤ 0.2
- EPSE — lower, ≤ 0.2
- WYYR — lower, ≤ 0.2
- QNWS — lower, ≤ 0.2
- TTNM — lower, ≤ 0.2
- AGGD — lower, ≤ 0.2
- QTAD — lower, ≤ 0.2
- QTFS — lower, 0.391
- QTAP — lower, ≤ 0.2
- QTFK — lower, ≤ 0.2
- QTAS — lower, 0.51
- QTAH — lower, 0.401
- QTAN — lower, 0.217
- QTFN — lower, ≤ 0.2
- QTAM — lower, 0.233
- YQLR — lower, ≤ 0.2
- LRHP — lower, ≤ 0.2
- REPM — lower, ≤ 0.2
- TKNF — lower, ≤ 0.2
- SEEG — lower, ≤ 0.2
- RKKT — higher, 0.691
- RKKG — lower, 0.227
- RKKQ — lower, 0.242
- RKVT — lower, 0.512
- RPVT — lower, ≤ 0.2
- RKVP — lower, ≤ 0.2
- ILKV — lower, ≤ 0.2
- VPFY — lower, ≤ 0.2
- KRFR — lower, 0.469
- KCAR — lower, ≤ 0.2
- KRAR — lower, 0.541
- NRFR — lower, ≤ 0.2
- DRFR — lower, ≤ 0.2
- KPAR — lower, ≤ 0.2
- STSG — lower, ≤ 0.2
- QAKV — lower, 0.393
- QKKV — lower, 0.406
- QCKV — lower, 0.479
- QLKV — lower, 0.342
- QRVV — lower, 0.272
- QAVV — lower, ≤ 0.2
- QAQV — lower, ≤ 0.2
- QKVV — lower, ≤ 0.2
- QKCV — lower, ≤ 0.2
- QPKV — lower, ≤ 0.2
- QRPV — lower, ≤ 0.2
- QRKV — lower, 0.588
- NHES — lower, ≤ 0.2
- WMIP — lower, ≤ 0.2
- VPEL — lower, ≤ 0.2
- KIDS — lower, ≤ 0.2
- YGSP — lower, ≤ 0.2
- QMNV — lower, ≤ 0.2
- QHKV — lower, 0.44
- QSKV — lower, 0.398
- QTIV — lower, ≤ 0.2
- QSVV — lower, ≤ 0.2
- QHVV — lower, ≤ 0.2
- QMKV — lower, 0.424
- QTKV — lower, 0.599
- QTVV — lower, ≤ 0.2
- QHDV — lower, ≤ 0.2
- QMVV — lower, ≤ 0.2
- QIKV — lower, 0.267
- TFNG — lower, ≤ 0.2
- WQMG — lower, ≤ 0.2
- FYPI — lower, ≤ 0.2
- VPIG — lower, ≤ 0.2
- DNCR — lower, ≤ 0.2
- MCLS — lower, ≤ 0.2
- LFAP — lower, ≤ 0.2
- LAIW — lower, ≤ 0.2
- QRFA — lower, 0.494
- QPFA — lower, ≤ 0.2
- QHAA — lower, ≤ 0.2
- QSFA — lower, ≤ 0.2
- QMAA — lower, 0.339
- QRAA — lower, 0.617
- QVCG — lower, ≤ 0.2
- AEFL — lower, ≤ 0.2
- MPNG — lower, ≤ 0.2
- KRHP — lower, ≤ 0.2
- KCST — lower, ≤ 0.2
- KRGH — lower, ≤ 0.2
- KRST — lower, 0.573
- KRHT — lower, 0.651
- KCHT — lower, ≤ 0.2
- DRST — lower, ≤ 0.2
- KAET — lower, ≤ 0.2
- KRET — lower, 0.501
- KCGT — lower, ≤ 0.2
- KRGT — lower, 0.537
- KPET — lower, ≤ 0.2
- LDCV — lower, ≤ 0.2
- DSPG — lower, ≤ 0.2
- EQLY — lower, ≤ 0.2
- TMSQ — lower, ≤ 0.2
- VICL — lower, ≤ 0.2
- MMNR — lower, ≤ 0.2
- KCYT — lower, ≤ 0.2
- KRYT — lower, 0.613
- KRCD — lower, ≤ 0.2
- DRYT — lower, ≤ 0.2
- NRCT — lower, ≤ 0.2
- KRPT — lower, 0.305
- KRIT — lower, 0.481
- KRRT — higher, 0.674
- KCIT — lower, ≤ 0.2
- KCRT — lower, 0.315
- KRCT — lower, 0.558
- NRRT — lower, ≤ 0.2
- FRGT — lower, ≤ 0.2
- HAIS — lower, ≤ 0.2
- WVIG — lower, ≤ 0.2
- TARF — lower, ≤ 0.2
- LMCG — lower, ≤ 0.2
- PVMR — lower, ≤ 0.2
- SKSN — lower, ≤ 0.2
- CRIR — lower, ≤ 0.2
- HDNF — lower, ≤ 0.2
- TALC — lower, ≤ 0.2
- MHTW — lower, ≤ 0.2
- KPWT — lower, ≤ 0.2
- KRQP — lower, ≤ 0.2
- NRWT — lower, ≤ 0.2
- KRQT — lower, 0.513
- KRLT — lower, 0.469
- KPLT — lower, ≤ 0.2
- KCQT — lower, ≤ 0.2
- KCLT — lower, ≤ 0.2
- KRWT — higher, 0.669
- ELNV — lower, ≤ 0.2
- NLKK — lower, ≤ 0.2
- FRPG — lower, ≤ 0.2
- HKCG — lower, ≤ 0.2
- PFLC — lower, ≤ 0.2
- RHHH — lower, ≤ 0.2
- RHHP — lower, ≤ 0.2
- RHIR — lower, ≤ 0.2
- RHHR — lower, 0.447
- RHLR — lower, 0.329
- RHQR — lower, 0.448
- RHPR — lower, ≤ 0.2
- RHYR — lower, 0.387
- RHWR — lower, 0.256
- EMNR — lower, ≤ 0.2
- WDGG — lower, ≤ 0.2
- QAEP — lower, ≤ 0.2
- ADMS — lower, ≤ 0.2
- PVLV — lower, ≤ 0.2
- NCEV — lower, ≤ 0.2
- SRIS — lower, ≤ 0.2
- DRYY — lower, ≤ 0.2
- RHSH — lower, ≤ 0.2
- RHGR — lower, 0.403
- RHSD — lower, ≤ 0.2
- RHGP — lower, ≤ 0.2
- RHSR — lower, 0.448
- RHGH — lower, ≤ 0.2
- MNYT — lower, ≤ 0.2
- VDVI — lower, ≤ 0.2
- YLRS — lower, ≤ 0.2
- PAHQ — lower, ≤ 0.2
- SSQC — lower, ≤ 0.2
- FTTS — lower, ≤ 0.2
- SMHC — lower, ≤ 0.2
- QTYS — lower, 0.507
- QPLS — lower, ≤ 0.2
- QTCN — lower, ≤ 0.2
- QTIS — lower, 0.398
- QTCS — lower, 0.495
- QTPS — lower, 0.314
- QTIH — lower, 0.221
- QTCP — lower, ≤ 0.2
- QTIP — lower, ≤ 0.2
- QCLS — lower, 0.382
- QSLS — lower, 0.263
- CPTM — lower, ≤ 0.2
- DVLM — lower, ≤ 0.2
- WVEG — lower, ≤ 0.2
- TFRM — lower, ≤ 0.2
- MYPF — lower, ≤ 0.2
- EAVR — lower, ≤ 0.2
- PVAE — lower, ≤ 0.2
- QMCD — lower, ≤ 0.2
- QMCP — lower, ≤ 0.2
- QTQP — lower, ≤ 0.2
- QTQN — lower, ≤ 0.2
- QTQS — lower, 0.504
- QTRS — higher, 0.811
- QMCS — lower, 0.38
- QTWN — lower, ≤ 0.2
- NTRS — lower, ≤ 0.2
- QTES — lower, 0.317
- QTWP — lower, ≤ 0.2
- QTWS — lower, 0.444
- MSSN — lower, ≤ 0.2
- FFKL — lower, ≤ 0.2
- LPTN — lower, ≤ 0.2
- HFHL — lower, ≤ 0.2
- QSEF — lower, ≤ 0.2
- TASS — lower, ≤ 0.2
- DAGG — lower, ≤ 0.2
- DEKT — lower, ≤ 0.2
- QTLS — lower, 0.426
- QCCS — lower, 0.393
- QPCS — lower, ≤ 0.2
- QTLD — lower, ≤ 0.2
- QSCS — lower, 0.296
- QTLP — lower, ≤ 0.2
- ERTA — lower, ≤ 0.2
- TLTL — lower, ≤ 0.2
- EMRG — lower, ≤ 0.2
- RCNS — lower, 0.557
- RLNS — lower, 0.493
- RMDS — lower, ≤ 0.2
- RSDS — lower, ≤ 0.2
- RLND — lower, ≤ 0.2
- RFNS — lower, 0.331
- RMNS — lower, 0.481
- RSND — lower, ≤ 0.2
- RSNS — lower, 0.508
- RMNP — lower, ≤ 0.2
- RLDS — lower, ≤ 0.2
- RPNS — lower, ≤ 0.2
- PYGH — lower, ≤ 0.2
- TCDT — lower, ≤ 0.2
- SICL — lower, ≤ 0.2
- ITNT — lower, ≤ 0.2
- QLLN — lower, ≤ 0.2
- QGKR — lower, 0.358
- QLKM — lower, 0.318
- QDKR — lower, 0.32
- QSKR — higher, 0.979
- QLKR — higher, 0.932
- QPKP — lower, ≤ 0.2
- QSKD — lower, 0.203
- QPKR — lower, 0.405
- QEKR — lower, 0.285
- QSKP — lower, 0.229
- QLVR — lower, 0.34
- QCKR — higher, 1.08
- AWRM — lower, ≤ 0.2
- VLCG — lower, ≤ 0.2
- GDPR — lower, ≤ 0.2
- GMNC — lower, ≤ 0.2
